Rtt109 HAT inh: inhibitors of Candida albicans Rtt109/Vps75 histone acetyltransferase; purified Rtt109/Vps75, ThioGlo CoA-SH fluorescence, 4 h; inhibition, % at 34.9 µM; 0.16% of 330,000 active;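 active means inhibition of at least 50% in every replicate; inconclusive means best replicate reaches 50% inhibition but some replicates fall short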
Target sequence (Q5AAJ8 whole entry, looked up): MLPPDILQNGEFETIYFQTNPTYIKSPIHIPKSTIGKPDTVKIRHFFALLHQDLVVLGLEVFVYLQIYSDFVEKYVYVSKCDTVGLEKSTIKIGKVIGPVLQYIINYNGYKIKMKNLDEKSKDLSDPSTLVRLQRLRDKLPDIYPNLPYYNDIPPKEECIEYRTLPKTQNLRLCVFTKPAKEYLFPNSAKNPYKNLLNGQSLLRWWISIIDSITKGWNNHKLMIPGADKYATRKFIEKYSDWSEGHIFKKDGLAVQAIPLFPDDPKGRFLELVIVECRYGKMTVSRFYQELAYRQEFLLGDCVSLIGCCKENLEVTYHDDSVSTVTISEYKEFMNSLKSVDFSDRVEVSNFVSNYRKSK
Wnt act: activates Wnt/beta-catenin signaling in a reporter cell assay. activator, plate reader. activation, % at 9.35 µM. 1.2% of 300,000 active. AID 743398; in the data active means activation above about 30%, passing the limit was not always enough; inconclusive means no clear call, values can overlap the other calls;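 further: 0% = neutral control wells and 100% = positive control wells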
esBAF inh: inhibitors of esBAF chromatin remodeling in mouse ES cells. Bmi1-luciferase knock-in reporter, 24 h; 100% = twice the neutral-well signal. reporter increase, % at 12.5 µM. 2% of 350,000 active. AID 602393; in the data active means activation above about 40%; inconclusive means no clear call, values can overlap the other calls;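 further: 0% = median of the plate's neutral control wells and 100% = double that signal; a rise in the Bmi1 reporter signal indicates esBAF inhibition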
MITF TRPM1 HTS: MITF TRPM1 promoter activation in melanoma cells; SK-MEL-5 TRPM1-promoter luciferase, 24 h; % of positive control, neutral wells = 0; activation, % at 12.5 µM; 0.75% of 300,000 active; AID 588334;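 active means mean activation of at least 80% with every replicate also reaching 80%; inconclusive means mean reaches 80% but some replicate falls short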;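 further: 0% = neutral control wells and 100% = parthenolide positive control wells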
C2C12 statin: suppressors of simvastatin-induced myotoxicity in C2C12 myotubes; AID 602340; ATP luminescence, 48 h; scaled: DMSO 0, geranylgeraniol control 100; 0.78% of 330,000 active; rescue of ATP level, % at 7.49 µM;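 active means mean ATP rescue above about 67%, or every replicate alone reaching that limit, limit read from the data, passing the limit was not always enough; inconclusive means no clear call, values can overlap the other calls; inactive means mean under the limit and some replicate under it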;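 further: myotubes were challenged with 10 µM simvastatin during compound exposure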
Starred values were filed as active, the others as inactive. This is a sample that favours compounds with a hit; in the whole collection about 3.1% have one here.

For O=C(CSc1nc2c(cnn2-c2ccc(F)cc2)c(=O)[nH]1)N1CCOCC1 the results were Rtt109 HAT inh 13, Wnt act 1, esBAF inh -12, MITF TRPM1 HTS -7 and C2C12 statin -3.
`O=C(Cc1ccccc1)N[C@H]1C=C[C@@H](CC(=O)N2CCOCC2)O[C@@H]1CO` gave esBAF inh -7 and C2C12 statin -5.
Screening C[C@H]1CCCCO[C@@H](CN(C)Cc2ccc3c(c2)OCO3)[C@@H](C)CN([C@@H](C)CO)C(=O)c2cc(NS(=O)(=O)c3ccccc3)ccc2O1 returned esBAF inh -2.
CCOC(=O)c1sc(=NC(=O)c2ccccc2)n(C)c1C was read as Rtt109 HAT inh -11, Wnt act 44*, esBAF inh 71*, MITF TRPM1 HTS 68 and C2C12 statin 4.
For C[C@@H]1CN([C@@H](C)CO)C(=O)c2cc(NC(=O)C3CC3)ccc2O[C@H]1CN(C)Cc1ccc(C(=O)O)cc1 the results were esBAF inh -1 and C2C12 statin 1.
`CSc1ccccc1OCc1cc(C(=O)N(Cc2nccn2C)C(C)C)no1` gave Rtt109 HAT inh -1, Wnt act 0, esBAF inh 29, MITF TRPM1 HTS 6 and C2C12 statin 5.
Screening CCCCCn1c(CN2CCN(CCO)CC2)nc2c1c(=O)n(C)c(=O)n2C returned Rtt109 HAT inh -4, Wnt act -2, esBAF inh 2, MITF TRPM1 HTS -4 and C2C12 statin -8.
`C[C@@H]1CN([C@H](C)CO)C(=O)c2cc(N(C)C)ccc2O[C@@H](C)CCCCO[C@@H]1CN(C)S(=O)(=O)c1ccccc1` gave esBAF inh 1 and C2C12 statin -42.
`COc1ccc(NC(=O)Nc2ccc3c(c2)[C@@H]2C[C@H](CC(=O)N4CCc5ccccc5C4)O[C@H](CO)[C@@H]2O3)cc1` gave esBAF inh 0 and C2C12 statin 1.
For O=C(COc1ccccc1)Nc1cccc(-c2nc3cc4ccccc4cc3[nH]2)c1 the results were Rtt109 HAT inh -4, esBAF inh 6, MITF TRPM1 HTS 106* and C2C12 statin -106.
Screening O=C(CSc1nc2cc(Cl)ccc2o1)N1CCOCC1 returned Rtt109 HAT inh inconclusive, esBAF inh 17, MITF TRPM1 HTS 11 and C2C12 statin -15.
`COc1ccc(-c2cn3cccnc3n2)cc1Br` gave Rtt109 HAT inh -3, Wnt act 20 and MITF TRPM1 HTS 81*.
`CCOc1ccc(C(=O)c2cccs2)cc1` gave Rtt109 HAT inh 1, Wnt act -1, esBAF inh 48*, MITF TRPM1 HTS 65 and C2C12 statin 1.
Cc1ccc(NC(=O)c2cc(-c3ccc(C)c(C)c3O)n[nH]2)cc1C was read as Rtt109 HAT inh 9, Wnt act 0, esBAF inh -10, MITF TRPM1 HTS 5 and C2C12 statin 7.
Screening O=C(C[C@H]1C=C[C@@H](NC(=O)C2CCOCC2)[C@H](CO)O1)NCC1CCCCC1 returned esBAF inh 6 and C2C12 statin -2.
`Nc1nc(C2CCOCC2)cs1` gave Rtt109 HAT inh -1 and Wnt act 12.
Screening O=C1CCC(=O)N1CCSC(=S)N1CCOCC1 returned Rtt109 HAT inh 11 and Wnt act 35*.
Cc1nc(-c2ccccc2)nc2[nH]c(=O)n(-c3ccccc3)c(=O)c12 was read as Rtt109 HAT inh 0, Wnt act inconclusive, esBAF inh 43* and C2C12 statin 5.
Screening COc1cc(C(N)=O)cc(Cl)c1OCc1ccccc1 returned Rtt109 HAT inh 2, Wnt act -1 and MITF TRPM1 HTS 2.
For C[C@H](CO)N1C[C@H](C)[C@H](CN(C)C(=O)c2ccc3c(c2)OCO3)Oc2cc(-c3ccncc3)ccc2S1(=O)=O the results were esBAF inh 1 and C2C12 statin -11.
Screening Oc1ccc(N=Nc2ccccc2)cc1 returned Rtt109 HAT inh 1, Wnt act 34*, esBAF inh 6, MITF TRPM1 HTS 91* and C2C12 statin 15.
CN(C(=O)c1cc(-c2ccc3c(c2)OCO3)on1)c1ccccc1 was read as Rtt109 HAT inh 1, Wnt act 14, esBAF inh 68*, MITF TRPM1 HTS 101* and C2C12 statin 5.
Screening CCSc1nnc(-c2cccs2)o1 returned Wnt act 5, esBAF inh 44*, MITF TRPM1 HTS 43 and C2C12 statin 8.
Screening CCCCC(=O)Nc1ccc(C(=O)c2ccccc2)cc1 returned Rtt109 HAT inh -3, Wnt act -4, esBAF inh 49*, MITF TRPM1 HTS 23 and C2C12 statin 4.
Screening COc1cc(/C=N/NC(=O)c2nnn(-c3nonc3N)c2C(C)C)ccc1OCc1ccccc1 returned Rtt109 HAT inh 7, Wnt act 3, esBAF inh 16, MITF TRPM1 HTS 18 and C2C12 statin -5.
`Cc1ccc2c(c1)N=C(c1ccc(Cl)cc1)CO2` gave Rtt109 HAT inh -6, Wnt act 11, esBAF inh 49*, MITF TRPM1 HTS 72 and C2C12 statin 12.
Screening Cc1ccc(-c2csc(NC(=O)CSC3=NCCS3)n2)cc1 returned Rtt109 HAT inh -11, Wnt act 22, esBAF inh 45* and C2C12 statin 8.
`CSc1nsc(SCC(=O)N2CCCc3ccccc32)n1` gave Rtt109 HAT inh -3, esBAF inh 7, MITF TRPM1 HTS 0 and C2C12 statin 92*.
Screening COC(=O)c1ccc(CSc2nc3ccccc3s2)o1 returned Rtt109 HAT inh 0, Wnt act 3, esBAF inh 47*, MITF TRPM1 HTS 63 and C2C12 statin -5.
For COc1ccc(C2=CSC3=NNC4(CCCCC4)NN23)cc1 the results were Rtt109 HAT inh -10, Wnt act 7 and MITF TRPM1 HTS 19.
For O=C(Nc1nc(-c2nc3ccccc3s2)cs1)C1CC1 the results were Rtt109 HAT inh -4, Wnt act 49*, esBAF inh 30 and C2C12 statin 17.
`Nc1nc2ccccc2n1/N=C/c1ccc(-c2ccccc2)o1` gave Rtt109 HAT inh 2, Wnt act 53*, esBAF inh inconclusive and C2C12 statin 1.
`CSc1ccc(C(=O)/C=C/c2ccc(N)cc2)cc1` gave Rtt109 HAT inh -6, Wnt act 67*, esBAF inh 66*, MITF TRPM1 HTS 64 and C2C12 statin 1.
O=C(CSCc1cnn(-c2ccccc2)c1-n1cccc1)NCc1cccs1 was read as Rtt109 HAT inh -2, esBAF inh 7, MITF TRPM1 HTS 6 and C2C12 statin 121*.
For Nc1nnc(SCc2ccc(F)cc2)s1 the results were Rtt109 HAT inh 2, esBAF inh -2, MITF TRPM1 HTS 17 and C2C12 statin 23.
`CCc1nnc(NC(=O)CN2C(=O)c3ccccc3C2=O)s1` gave Rtt109 HAT inh 55*, esBAF inh -1, MITF TRPM1 HTS -5 and C2C12 statin 3.

Screening results (PubChem)
